The list is not random: actives were taken first. Their share in the collection is about 1.5%.
RAD52 anneal inh – RAD52 DNA annealing inhibitors, primary screen, biochemical, FRET, single point, set 2 | recombinant RAD52 DNA annealing, FRET fluorescence | 0.46% of 360,000 active | inhibition, % at 18.7 µM;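 active means every replicate showing at least 50% inhibition; inconclusive means mean inhibition at least 50% but not in every replicate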
Target sequence (P43351 whole entry, looked up): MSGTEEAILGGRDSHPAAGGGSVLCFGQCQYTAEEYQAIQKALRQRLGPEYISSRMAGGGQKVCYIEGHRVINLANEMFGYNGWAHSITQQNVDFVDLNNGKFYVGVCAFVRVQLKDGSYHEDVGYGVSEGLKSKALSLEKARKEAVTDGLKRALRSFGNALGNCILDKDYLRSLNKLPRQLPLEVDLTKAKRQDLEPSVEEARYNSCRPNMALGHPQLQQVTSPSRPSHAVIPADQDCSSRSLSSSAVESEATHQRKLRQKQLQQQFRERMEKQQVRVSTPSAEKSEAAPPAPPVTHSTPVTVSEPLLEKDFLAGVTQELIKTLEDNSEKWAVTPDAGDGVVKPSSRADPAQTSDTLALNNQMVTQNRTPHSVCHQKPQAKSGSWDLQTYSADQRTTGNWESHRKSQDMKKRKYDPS
CendR NRP1 mod – modulators of CendR peptide binding to NRP-1, primary screen, biochemical, fluorescence polarization, uHTS; Neuropilin-1 (Homo sapiens), O14786; FAM-RPARPAR peptide binding to NRP-1; inhibition, % at 25 µM; 0.85% of 360,000 active; AID 602438, 2012;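 active means inhibition or corrected inhibition above about 18%, plus a signal ratio from 0.5 to 1.5, limit read from the data, passing the limit was not always enough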
miR122 inh – miR-122 Renilla sensor signal increase in Huh7, primary screen, miR-122 inhibitor project, cell-based, single point, plate reader | Huh7 miR-122 Renilla luciferase sensor, 48 h; neutral wells = 0, positive control = 100 | 0.3% of 340,000 active | activation (reporter increase), % at 12.5 µM;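 active means mean replicate activation score at least 90 and every replicate individually at or above 90; inconclusive means only one of the two criteria met; inactive means neither criterion met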;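 further: higher luciferase means less miR-122 activity so hits act as miR-122 inhibitors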
Glyco luc inh – increase of ERlucT glycosylation luciferase signal, primary screen, N-linked glycosylation inhibitor project, D54 ERlucT cells, luminescence, set 2; D54 ERlucT glycosylation luciferase reporter, 24 h; percent of 100 nM tunicamycin response; reporter increase, % at 12.5 µM; 0.23% of 360,000 active;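 active means mean luciferase reporter signal, scaled so untreated is 0 and the glycosylation-blocking control 100, at or above a set limit in every replicate; inconclusive means mean reaches the limit but not every replicate does; inactive means mean below the limit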;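 further: luciferase carries N-glycosylation sites so blocking glycosylation raises the light; 0% = median of neutral control wells and 100% = median of 100 nM tunicamycin wells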
FID counter – compounds displacing fluorescent DNA intercalator, primary screen, artefact control for HCV NS3 helicase inhibitor project, biochemical, FID fluorescence; 0.17% of 290,000 active; AID 1845, 2009; DNA fluorescent intercalator displacement; inhibition, % at 7.9 µM; in the data active means inhibition above about 37%;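 further: 0% = vehicle and 100% = reference compound; higher means more ethidium bromide displaced from hairpin DNA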
RAD54 inh – inhibitors of human RAD54 branch migration, primary screen, biochemical, fluorescence, single point; DNA repair and recombination protein RAD54-like (Homo sapiens), Q92698; inhibition, % at 10.4 µM; RAD54 Holliday junction branch migration, FAM/BHQ fluorescence; 0.14% of 360,000 active;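 active means mean normalized replicate activity at least 40 and at least half of replicates scoring 40 or more; inconclusive means only one of the two criteria met; inactive means mean below 40 and under half of replicates reaching 40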;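 further: 0% = median of neutral control wells and 100% = median of positive control wells; inhibitors cause a drop in the FAM fluorescence signal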
DNA binder FP – DNA-binding compounds via dye displacement, dose response, artefact control for RAD52 inhibitor project, biochemical, fluorescence polarization, cherry-pick; shares compounds with RAD52 anneal inh; Salmon sperm DNA/acridine orange FP displacement; AC50, µM; 8% of 1,000 active; AID 652128, 2013;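 active means fitted half-maximal concentration for signal loss at or below twice the highest dose tested, in every separate run, actives reach about 64 µM in these data; inconclusive means runs disagree, or flat partial signal loss, or poor fit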
Numbers without * were called inactive; i = inactive; ? = inconclusive; nt = not tested or not shown; [ ] = remark or other dose.

SMILES	RAD52 anneal inh	CendR NRP1 mod	miR122 inh	Glyco luc inh	FID counter	RAD54 inh	DNA binder FP
Cc1cc(/C=C2\Sc3ccccc3N2C)cc(C)[n+]1CC1CCCO1 (configuration not stated)	51*	-10	-15	38*	4	nt	i
COc1ccc2c(c1)OC[C@H]1[C@H]2N2C(=O)[C@H](C)NC(=O)[C@@]2(C)[C@H]1c1ccccc1	-8	7	-2	2	nt	-2	nt
CN(C)CCOc1ccc2c(c1)C(=O)C(=Cc1ncc([N+](=O)[O-])n1C)C2	88*	-4	-22	-19	nt	62*	i
COc1ccc2c3c(n(C)c2c1)[C@@H](CO)N(Cc1ccccc1OC)CC31CN(CC2CC2)C1	8	nt	nt	nt	nt	nt	nt
COc1ccc(S(=O)(=O)N2CCCC(C(=O)N3CCOCC3)C2)cc1Cl (configuration not stated)	-2	1	nt	0	-27	-3	nt
O=C(Nc1ccc(CN2CCOCC2)cc1)c1ccc(-c2ccc(Br)cc2)o1	51*	12	2	3	1	2	i
CCN(CC)CCNc1nc(-c2cccs2)c(CC(=O)O)s1	88*	-1	-5	1	5	-2	i
COc1ccc(/C=N/Nc2cc(C)nc3c(C)cccc23)cc1	80*	-2	nt	5	25	61*	?
Cn1c(=O)cc(SCC(=O)NCCCN2CCOCC2)c2ccccc21	nt	0	0	nt	3	-8	nt
CCCC(=O)Nc1ccc2c(c1)C(=O)N(C)[C@@H]1CC[C@H](CC(=O)NCCN3CCCCC3)O[C@H]1CO2	nt	nt	-50[16.7 µM]	nt	nt	-7	nt
CN(C)CCNC(=O)c1csc(Nc2cccc3ccccc23)n1	51*	-6	5	-5	31	12	i
CN(C)CCCN(C(=O)c1ccc2c(c1)CCCC2)c1nc2c(F)cccc2s1	75*	0	8	6	8	9	i
Cc1ccc(-c2ccc3c(c2)O[C@H](CN(C)C(=O)Nc2ccc(C(F)(F)F)cc2)[C@H](C)CN([C@@H](C)CO)S3(=O)=O)cc1	20	nt	-8[16.7 µM]	nt	nt	0	nt
CN1CCN(CCCNC(=O)c2ccc(/C=C3/Sc4ccccc4N(Cc4cccc(Cl)c4)C3=O)cc2)CC1	68*	1	-7	-9	29	10	i
O=C(Nc1ccccc1[N+](=O)[O-])c1cc(S(=O)(=O)N2CCOCC2)cs1	-14	5	-7	-1	-2	4	nt
CCCCCCCCCCCCOC(=O)C[N+](C)(C)C	50*	nt	nt	nt	15	nt	i
Cc1noc(C)c1S(=O)(=O)Nc1ccc2c(c1)C(=O)N([C@H](C)CO)C[C@H](C)[C@H](CN(C)S(=O)(=O)c1cn(C)cn1)OCCCC[C@H](C)O2	-16	nt	4[16.7 µM]	nt	nt	-15	nt
Cn1cnc(S(=O)(=O)N[C@H]2CC[C@H](CC(=O)Nc3ccccc3)O[C@H]2CO)c1	-2	nt	nt	nt	nt	0	nt
COc1cccc(-c2ccc(C3[C@@H]4CN(C(=O)C5CC5)C[C@H]3N4)cc2)c1 (some centres not stated)	44	nt	nt	nt	nt	nt	nt
CO[C@H]1CN(C)C(=O)c2cc(NS(=O)(=O)c3ccccc3C)ccc2OC[C@@H](C)NC[C@H]1C	-25	nt	0[16.7 µM]	nt	nt	4	nt
O=C(CN1CCCCC1)Nc1ccccc1	nt	-6	-8	0	-1	0	nt
CC[N+](CC)(CC)CCCCOc1ccc2c(c1)C(=O)c1cc(OCCCC[N+](CC)(CC)CC)ccc1-2	102*	-3	-7	1	90*	99*	21µM*
Cc1ccc2c(c1)c1c(n2CC(O)CN2CCCCCC2)CCCC1 (configuration not stated)	81*	-6	nt	1	12	5	i
C[C@@H]1CN([C@H](C)CO)C(=O)Cc2cc(N(C)C)ccc2O[C@H]1CN(C)CC1CC1	6	nt	1[16.7 µM]	nt	nt	-21	nt
O=C(Cc1ccccn1)NCC[C@@H]1CC[C@H](NC(=O)Nc2ccccc2)[C@@H](CO)O1	-21	nt	nt	nt	nt	-8	nt
SMILES	RAD52 anneal inh	CendR NRP1 mod	miR122 inh	Glyco luc inh	FID counter	RAD54 inh	DNA binder FP
CN(C)CCCN(C(=O)c1nc2ccccc2s1)c1nc2ccc(F)cc2s1	84*	0	-1	1	nt	2	i
COc1ccc(NC(=O)N(C)C[C@H]2Oc3ccc(NS(=O)(=O)c4ccc(C)cc4)cc3C(=O)N([C@H](C)CO)C[C@@H]2C)cc1	nt	nt	5[16.7 µM]	nt	nt	nt	nt
CN1Cc2c(N3CCOCC3)nc3sc(C(=O)c4ccccc4)c(N)c3c2CC1(C)C	60*	5	nt	-4	8	nt	i
C[C@@H]1CN([C@@H](C)CO)C(=O)c2cccc(NS(=O)(=O)c3ccccc3)c2O[C@@H]1CN(C)C	11	nt	-3[16.7 µM]	nt	nt	5	nt
Cc1cccc(/C=C/C(=O)c2ccc(NC3=NCCCS3)cc2)c1	54*	6	nt	4	5	nt	i
CCOC(=O)c1c(C)n(-c2ccc(C)cc2)c2ccc(OCC(O)CN3CCN(C)CC3)cc12 (configuration not stated)	97*	0	nt	-4	24	nt	i
C/C=C/c1ccc2c(c1)O[C@H](CN(C)C)[C@@H](C)CN([C@@H](C)CO)S2(=O)=O	1	nt	0[16.7 µM]	nt	nt	-5	nt
OC(CN1CCCCC1)Cn1c2ccccc2c2cc(Br)ccc21 (configuration not stated)	58*	-1	7	1	17	45	i
Cc1nc2cc(N)ccc2n1C1CCCCC1	91*	5	nt	1	3	nt	i
COc1ccc(C2c3ccc4ccccc4c3Oc3ncn(CCN(C)C)c(=N)c32)cc1 (configuration not stated)	57*	3	nt	12	22	4	i
C[C@@H]1CN([C@@H](C)CO)C(=O)Cc2cc(NC(=O)Cc3ccccc3)ccc2O[C@@H]1CN(C)Cc1ccncc1	0	nt	-11[16.7 µM]	nt	nt	-1	nt
CC(=O)Nc1ccc(C(=O)N2CCCCC2c2cc(C(=O)Nc3ccccc3)no2)cc1 (configuration not stated)	-15	-14	-1	1	nt	-4	nt
COc1ccc(CN2C[C@@H](CO)O[C@@H](n3cnc4c(N5CCN(c6ccccc6)CC5)ncnc43)C2)cc1	-10	4	-3	-6	nt	-5	nt
CC(=O)Nc1cc(-c2cccc(C(=O)NCCN(C)C)c2)cn2c(-c3ccc(F)c(Cl)c3)cnc12	41	8	-6	-4	nt	17	nt
CN(C1CCCCC1)S(=O)(=O)c1ccc(C(=O)Nc2sc3c(c2C(N)=O)CC(C)(C)NC3(C)C)cc1	78*	2	3	-3	33	4	i

Screens (PubChem BioAssay)
